PubChem BioAssay AID463173 (ICCB-Longwood Screening Facility, Harvard Medical School, 2010)
Out of some 52,000 compounds screened, about 4,300 (8.3%) were called active. Shown is part of a subset that was picked to be rich in actives. Unmarked numbers belong to inactive results. Rule as the data show it: active = survival mostly below about 52% (no sharp cut-off); inactive = mostly above about 56%.

system: DeltatarO mutant; assay: S. aureus survival, RN4220 and DeltatarO strains – OD600, teichoic acid synthesis inhibitors, primary screen (AID 463173); conditions: S. aureus RN4220 wild type/DeltatarO growth, OD600, 18 h, hits give low values, screened at 18.75 µg/mL (by protocol)

Compound | survival
Cc1ccccc1NC(=O)CSC1=Nc2ccccc2C2=NC(Cc3ccccc3)C(=O)N12 (stereo not drawn) | 84%
Cc1cc2[nH]c(=O)c(=O)[nH]c2cc1S(=O)(=O)Nc1ccc(OC(F)(F)F)cc1 | 67%
COc1ccccc1NC(=O)Cn1nc(-c2ccc(C)cc2)c2c(c1=O)CCCC2 | 42%
Cc1c(C(=O)Nc2cccc(F)c2)sc2nc(-c3cc4ccccc4oc3=O)[nH]c(=O)c12 | 37% (active)
Cc1ccc(C)c(NC(=O)c2cc(=O)c3cc(C)cc(C)c3o2)c1 | 70%
CCOC(=O)c1cc2c(=O)n3ccccc3nc2n(CC2CCCO2)c1=NC(=O)c1ccc(OC)cc1OC (stereo not drawn) | 38% (active)
O=C(NCCC1=CCCCC1)C1CCN(C(=O)N2CCOc3ccccc32)CC1 | 72%
O=c1ccc2cc(S(=O)(=O)NCc3ccc(Cl)cc3)ccc2[nH]1 | 91%
CCn1cc(C2N3CC4(CC)CN2CC(CC)(C3)C4=O)c2ccccc21 (stereo not drawn) | 73%
Cc1cc(C)c(S(=O)(=O)n2cnc(C)c2)c(C)c1 | 95%
Clc1ccc(CCNC(c2nnc(-c3ccccc3)o2)c2ccccc2Cl)cc1 (stereo not drawn) | -3% (active)
CCN(CCCNC(=O)c1cc2c(=O)n(CC)c3ccccc3c2s1)c1cccc(C)c1 | 42% (active)
CCc1ccc(CNC(=O)Cc2ccc(NC(=O)N3CCSc4ncccc43)cc2)cc1 | 94%
CCc1ccc(-c2cn3nc(CC)sc3n2)cc1 | 66%
COc1ccc(-c2nc(C)c(CCNC(=O)c3ccc(C(F)(F)F)cc3)s2)cc1OC | -2% (active)
CCOC(=O)/C(C#N)=C/c1ccc(-c2ccc(Br)cc2)o1 | 81%
CCOC(=O)Cn1cnc2onc(-c3ccc(F)cc3)c2c1=O | 141%
CCc1cccc(C)c1Nc1c(-c2ccc(SC)cc2)nc2sccn12 | 50%
CCc1ccccc1NC(c1nnc(-c2cccc(F)c2)o1)c1ccc(F)cc1Cl (stereo not drawn) | 96%
COc1ccc(-n2cc(C(=O)OCc3ccc(F)c(F)c3)c3ccccc3c2=O)cc1 | 98%
CCOC(=O)c1cccc2c1N[C@@H](c1ccc(F)cc1)[C@H]1CC=C[C@@H]21 | 4% (active)
Cc1ccccc1NC(=O)C(C)Sc1nnc(-c2ccccc2C)o1 (stereo not drawn) | 74%
Cc1ccc(S(=O)(=O)c2nnn3c2nc(NC2CCCCC2)c2sccc23)cc1 | 109%
COC(=O)c1sccc1S(=O)(=O)N1CCN(c2ccccc2OC)CC1 | 74%

Compound | survival
Cc1cccc(CC(=O)Nc2ccc3nc(N4CCC(C)CC4)cc(C)c3c2)c1 | 4% (active)
COc1ccc(C(=O)CC2(O)C(=O)N(Cc3cccc(C(F)(F)F)c3)c3ccccc32)cc1 (stereo not drawn) | 33% (active)
CCOc1ccc(OCC)c(Nc2nc3ccc(Cl)cc3n3cnnc23)c1 | 65%
CCCSc1ncc(Cl)c(C(=O)Nc2nc3ccc(OCC)cc3s2)n1 | 63%
Nc1ncnc2nc(SCC(=O)O)[nH]c12 | 86%
CCCNC(=O)CN1C(=O)COc2ccc(S(=O)(=O)N3CCC(C)CC3)cc21 | 121%
COc1ccc(-c2nc3nc(C)cc(N4CCN(c5cccc(C(F)(F)F)c5)CC4)n3n2)cc1 | 45%
C=CCn1c(C#N)c(N)sc1=N | 96%
COc1cccc2cc(C(=O)Nc3ccc(N4CCNCC4)cc3)c(=O)oc12 | 99%
CN(C)N=Nc1ccc(S(N)(=O)=O)cc1 | 92%
O=C(Oc1ccc2c(c1)OCO2)c1cccc(S(=O)(=O)N2CCCC2)c1 | 58%
COCCOC(=O)Cn1nnc2sc(-c3ccccc3)cc2c1=O | 65%
CCOC(=O)c1cc(-c2ccccc2)n(-c2cccc(C(=O)Nc3ccc(OCC)cc3)c2)c1C | 37% (active)
CC(C)Cc1nn2c(=O)cc(COC(=O)c3cccc(NS(C)(=O)=O)c3)nc2s1 | 82%
N#C/C(=C\c1ccc(F)cc1)c1nc(-c2ccc(-c3ccccc3)cc2)cs1 | 69%
Cc1c(NC(=O)Nc2ccccc2C(F)(F)F)sc2nc3n(c(=O)c12)CCC(C)CC3 (stereo not drawn) | 83%
CCOC(=O)Cn1nc(-c2ccccc2)c2cnc3ccc(OCC)cc3c21 | 109%
COc1ccc(CNc2oc(COc3cccc(C)c3)nc2C#N)cc1 | 40% (active)
CCOc1cc(CNc2ccc(C(=O)O)cc2)ccc1OCc1ccccc1 | 47% (active)
COc1ccc(-c2cnnn2-c2ccc(NC(=O)c3ccc(S(=O)(=O)N(C)C)cc3)cc2)cc1 | 81%
O=C(CNS(=O)(=O)c1ccc(Cl)cc1)NN=C1CCCCC1 | 92%
COc1cccc(-c2ccnc3c(-c4ccc(F)cc4)c(C)nn23)c1 | 93%
Cc1ccc(C2c3c(-c4ccccc4O)n[nH]c3C(=O)N2CCCO)cc1 (stereo not drawn) | 58%
COc1ccc(C(C(=O)NCc2cccs2)N(Cc2ccco2)C(=O)Cn2nnc(-c3cccs3)n2)cc1 (stereo not drawn) | 93%

Compound | survival
O=C1c2ccc(-c3ccc4c(c3)C(=O)N(CCO)C4=O)cc2C(=O)N1CCO | 87%
O=C(NCCc1ccccc1)C1CCC(CNS(=O)(=O)c2ccccc2)CC1 (stereo not drawn) | 91%
Cn1nnnc1SCCCNCc1ccccc1OCc1ccc(F)cc1 | 57% (active)
COC(=O)C(C)Sc1cc(C)c2ccccc2n1 (stereo not drawn) | 76%
CCOC(=O)C1CCCN(c2c(C(=O)c3ccc(C)cc3)cnc3ccc(OCC)cc23)C1 (stereo not drawn) | 10% (active)
Cc1ccccc1NC(=O)c1ccccc1NC(=O)c1ccccc1Cl | 72%
COc1ccc(Nc2oc(-c3ccc(COc4ccccc4)o3)nc2C#N)cc1 | 100%
CN(Cc1ccccc1)c1nc2c(S(=O)(=O)c3cccc(Cl)c3)nnn2c2ccsc12 | 36% (active)
Cc1ccc(N2CCN(C(=O)Cn3ncc4c([nH]c5ccc(C)cc54)c3=O)CC2)c(C)c1 | 94%
Cc1ccc2[nH]c(=O)cc(C(=O)O)c2c1 | 99%
CCOC(=O)c1cnc2cc(-c3ccc(OCC)cc3)nn2c1-c1ccccc1 | 68%
CC(=O)c1ccc(NC(=O)c2nc(-c3ccc(C)cc3)n3c2CCCCC3)cc1 | 58%
COc1ccc(C)cc1Nc1c2c(nc3nc(-c4cccs4)nn13)CCCC2 | 91%
COc1ccc(Nc2nc3c(S(=O)(=O)c4ccccc4)nnn3c3ccc(Cl)cc23)cc1OC | 117%
COc1ccc(Cl)cc1NC(=O)Cn1ncc2c3ccccc3n(Cc3ccccc3)c2c1=O | 125%
COc1cc(OC)c(NC(=O)CN2C(=O)CCn3nc(-c4cccn4C)cc32)cc1Cl | 90%
Cc1cccc(-c2nc3c(cnn3-c3ccccc3)c(=O)n2-c2cccc(Cl)c2)c1 | 44% (active)
COc1cccc(N2CCN(C(=O)CCc3c(C)nc4c(c3C)c(=O)n(C)c(=O)n4C)CC2)c1 | 98%
CCC(=O)N1c2ccccc2CC1C(=O)NCCN1CCN(c2cccc(C)c2C)CC1 (stereo not drawn) | 77%
COc1ccccc1CNC(=O)CS(=O)(=O)Cc1nc(-c2ccccc2C)oc1C | 63%
C=CCc1cccc2cc(-c3nc4ccc(C(=O)O)cc4[nH]3)c(=O)oc12 | 92%
CCc1ccccc1N1C(=O)N(CC(=O)c2ccc(OC)cc2)c2ccccc2S1(=O)=O | 79%
COc1cc(NC(=O)NCCn2nnc3cc(S(=O)(=O)N(C)C)ccc32)cc(OC)c1OC | 84%
CCOc1ccccc1OCCCn1c(-c2ccc(Cl)cc2)nc2ccccc2c1=O | 42%

Compound | survival
COc1ccc(OC)c(NS(=O)(=O)c2ccc(-n3cccn3)cc2)c1 | 95%
COc1cc(NC(=O)c2cc(-c3ccc4c(c3)OCO4)on2)cc(OC)c1OC | 115%
CC(CNC(=O)c1ccc(CSc2nc3ccncc3n2Cc2ccccc2)cc1)c1ccccc1 (stereo not drawn) | 78%
O=C(c1cccs1)N1CCCc2cc(NS(=O)(=O)c3cc(F)ccc3F)ccc21 | 73%
Cc1ccc2c(=O)cc(C(=O)Nc3sc4c(c3C(=O)NCc3ccco3)CCC4)oc2c1 | 78%
CCCc1cc(N2CCN(c3ccc(OC)cc3)CC2)n2cnnc2n1 | 71%
Cc1cc(C)c2sc(N(Cc3cccnc3)C(=O)CCOc3ccccc3)nc2c1 | 115%
COc1ccc(N(CC(=O)Nc2cccc(Cl)c2C)S(=O)(=O)c2c(C)nn(C)c2C)cc1 | 62%
N#C/C(=C\c1ccc(OCc2ccc(Cl)cc2Cl)cc1)c1nc2ccccc2[nH]1 | 103%
Cc1ccc(-c2cc(C(=O)NCc3cnn(C)c3C)c3ccccc3n2)cc1C | 49% (active)
COc1ccc2c(c1)CCc1c(C(=O)Nc3c(C)nn(Cc4ccccc4)c3C)noc1-2 | 118%
Cc1ccc(SCc2nc(-c3ccc(C(=O)NCCc4ccc(Cl)cc4)cc3)oc2C)cc1 | -2% (active)
CCC(C)Sc1oc(-c2ccco2)nc1S(=O)(=O)c1ccc(C)cc1 (stereo not drawn) | 18% (active)
O=C(CSc1nc(O)cc(=O)[nH]1)Nc1ccccc1 | 82%
Cc1ccc(Cn2c(SCc3ccc(C(=O)NC4CCCCC4)cc3)nc3ccncc32)cc1 | 71%
O=C1c2[nH]nc(-c3ccccc3O)c2C(c2ccc(F)cc2)N1CCO (stereo not drawn) | 78%
O=C1CCCC/C1=N\Nc1ccc(N2CCCCC2)cc1 | 90%
O=C(CSc1nc(=O)n(Cc2ccncc2)c2c1CCC2)Nc1ccc(F)cc1F | 78%
N#Cc1nc(-c2ccc(COc3ccccc3)o2)oc1NCc1ccccc1 | 70%
Cc1nc(N2CCN(C(=O)c3ccco3)CC2)c2c3c(sc2n1)CC(C(C)(C)C)CC3 (stereo not drawn) | 77%
C=CCNC(=O)CSc1ccc(C)cc1 | 82%
